SARS PLpro yeast – blocks SARS-CoV papain-like protease in a yeast assay; S. cerevisiae expressing SARS-CoV PLpro, growth rescue; Potency, µM (doses to about 32.9 µM), without a hit: top-dose activity, positive = growth rescue, actives largely listed as activators; 330,000 tested, 0.19% active; AID 485353; note: 0% is about no effect; nearly all actives have a fitted effect of over 55% in size
NS1 function inh – blocks influenza NS1 protein function | Potency, µM (highest dose often 46.1 µM), inactives show at the highest dose activity, positive = more growth | 270,000 tested, 0.4% active; note: actives are rising curves; nearly all actives have a fitted effect of over 50% in size
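A cell-based growth assay was used: compounds that relieve NS1-induced slow growth of budding yeast raise OD600. Assay medium was yeast nitrogen base with ammonium sulphate and -URA supplement, pH 6.0, with 2% galactose.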
Pf growth 48h – inhibits P. falciparum growth in the first generation, 48 h; P. falciparum luciferase growth in erythrocytes, 48 h; Potency, µM (top dose mostly 28.7 µM), inactives show top-dose activity change, negative = inhibition, actives largely listed as inhibitors; 310,000 tested, 5.9% active; active = well fitted inhibition curve with a large enough effect; inconclusive = small, poorly fitted or top-dose-only effect, or another doubt; inactive = no such curve, though single readings can be large or run the other way; note: % is set by controls: 0 for no effect and ±100 for the full control effect
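Parasite viability was followed by luminescence of a genomically integrated firefly luciferase. Cultures held 0.1% parasitemia at 2% hematocrit (final), incubated under 5% CO2 at 37 C.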
Pf growth 96h – inhibits malaria parasite growth, 96 h; P. falciparum luciferase reporter growth, 96 h; Potency, µM (series often up to 28.7 µM), for the others: at the highest dose activity change, negative = inhibition, most hits filed as inhibitors; 320,000 tested, 6.9% active; AID 504834; active = well fitted inhibition curve with a large enough effect; inconclusive = small, poorly fitted or top-dose-only effect, or another doubt; inactive = no such curve, though single readings can be large or run the other way; note: % is set by controls: 0 for no effect and ±100 for the full control effect
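Two parasite generations (96 h, 37 C, 5% CO2) of compound exposure in infected erythrocytes (0.05% parasitemia, 2% hematocrit). Luciferase-reporter P. falciparum; decreased luminescence indicates inhibited growth, aimed at apicoplast-acting delayed death.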
RE007 growth inh – less growth of the S. pombe RE007 Vpr strain; S. pombe RE007 Vpr strain, BacTiter-Glo ATP luminescence, 24 h; Potency, µM (series often up to 92.2 µM), for the others: at the highest dose activity change, negative = less growth, hits mostly inhibitors; 360,000 tested, 0.21% active; active = well fitted falling curve with a large enough effect; inconclusive = small, poorly fitted or top-dose-only effect; inactive = no such curve, though single readings can be large or run the other way; note: % is set by controls: 0 for no effect and ±100 for the full control effect; nearly all actives have a fitted effect of over 50% in size
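Fission yeast strain RE007, carrying one chromosomally integrated HIV-1 vpr copy, was seeded at OD 0.01 in PMG+AL medium with 23 nL pinned compound. After 24 h at 30 °C and 99% humidity, viability was read by BacTiter-Glo luminescence.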
Active calls of the source: *; ! = not active in a repeat; [ ] = another dose, or the depositor's remark. Sampled rows, rich in hits. Any-hit rate of the full collection: about 9.5%. Unless noted, calls come from the whole dose curve. Potency is the fitted concentration of half-maximal effect.

O=C1N/C(=N/S(=O)(=O)Cc2ccccc2)S/C1=C/c1ccc2c(c1)OCO2 was read as SARS PLpro yeast 3%, NS1 function inh -2%, Pf growth 48h -27%, Pf growth 96h 1% and RE007 growth inh 1%.
For CCCCn1c(SCC(=O)N2CCC(C)CC2)nc2ccsc2c1=O the results were SARS PLpro yeast 2%, NS1 function inh -18%, Pf growth 48h 12µM*, Pf growth 96h -44% and RE007 growth inh 16%.
`CN1CCN(c2ccc(Cl)cc2NC(=O)c2ccc(S(=O)(=O)N(C)C)cc2)CC1` gave SARS PLpro yeast 7%, NS1 function inh -1%, Pf growth 96h 3.3µM* and RE007 growth inh 3%.
Cc1sc2ncnc(Sc3nnnn3-c3ccccc3)c2c1C was read as SARS PLpro yeast -6%, NS1 function inh -17%, Pf growth 48h 4.7µM*, Pf growth 96h 35% and RE007 growth inh -7%.
CN(C)c1oc(/C=C/c2cccs2)nc1S(=O)(=O)c1ccccc1 was read as SARS PLpro yeast 0%, NS1 function inh 2%, Pf growth 48h inconclusive, Pf growth 96h inconclusive and RE007 growth inh -6%.
Cc1cc(C(=O)Nc2ccccc2)c2ccccc2n1 was read as SARS PLpro yeast 3%, NS1 function inh 11%, Pf growth 48h 11%, Pf growth 96h 13µM* and RE007 growth inh -6%.
Clc1cccc(Cl)c1/C=N/Nc1c(Cl)cncc1Cl was read as SARS PLpro yeast 0%, NS1 function inh -7%, Pf growth 48h 0%, Pf growth 96h 2% and RE007 growth inh -15%.
COc1ccc2c(C(=O)c3ccc(C)cc3)n(Cc3ccc(C(N)=O)cc3)[n+]([O-])c2c1 was read as SARS PLpro yeast 7%, Pf growth 48h inconclusive, Pf growth 96h inconclusive and RE007 growth inh -1%.
COc1ccc(CN(CCC(c2ccccc2)c2ccco2)C(=O)c2ccco2)cc1 (stereo unspecified) was read as SARS PLpro yeast 2%, NS1 function inh 12%, Pf growth 48h 0%, Pf growth 96h 12µM* and RE007 growth inh 10%.
For COc1cc(NC(=O)c2cc3ccccc3cc2O)c(OC)cc1Cl the results were SARS PLpro yeast -2%, NS1 function inh -43%, Pf growth 48h 2.1µM*, Pf growth 96h 1.3µM* and RE007 growth inh -3%.
Screening CC1CCN(S(=O)(=O)c2ccc(C(=O)Nc3sccc3C(N)=O)cc2)CC1 returned SARS PLpro yeast 2%, NS1 function inh 11%, Pf growth 48h inconclusive, Pf growth 96h 8.3µM* and RE007 growth inh -1%.
For CC1(C(=O)Nc2ccccc2Br)CCN1C(=O)Cc1ccccc1Cl (stereo unspecified) the results were RE007 growth inh -12%.
Screening Cc1ccc(S(=O)(=O)N/N=C/c2ccc(C(=O)O)cc2)cc1 returned SARS PLpro yeast 0%, NS1 function inh 3%, Pf growth 48h 31%, Pf growth 96h 12µM* and RE007 growth inh 4%.
CC(C)n1ncc2c(C(=O)NCCc3ccc(S(N)(=O)=O)cc3)cc(C3CC3)nc21 was read as SARS PLpro yeast -6%, Pf growth 48h -7%, Pf growth 96h inconclusive and RE007 growth inh 8%.
For CCN(CC)S(=O)(=O)c1ccc(N2CCOCC2)c(NC(=O)c2sccc2C)c1 the results were SARS PLpro yeast 13% and RE007 growth inh 12%.
O=C(NCCNS(=O)(=O)c1ccccc1Cl)c1cc(OCC(F)(F)F)ccc1OCC(F)(F)F was read as SARS PLpro yeast -5%, NS1 function inh 13%, Pf growth 48h inconclusive, Pf growth 96h 12µM* and RE007 growth inh 4%.
Cc1ccnc(Nc2nc(-c3ccccc3)cs2)c1 was read as SARS PLpro yeast -4%, NS1 function inh -12%, Pf growth 48h 29%, Pf growth 96h -14% and RE007 growth inh -30%.
`CC(NC(=O)C1CC1)C(c1cccs1)N1CCOCC1` (stereo unspecified) gave SARS PLpro yeast 0%, NS1 function inh -5%, Pf growth 48h -3%, Pf growth 96h 57% and RE007 growth inh 7%.
Screening CN1CCc2cccc3c2[C@H]1Cc1ccc(O)c(O)c1-3 returned SARS PLpro yeast -17%, NS1 function inh -14%, Pf growth 48h 2.9µM*, Pf growth 96h 2.3µM*! and RE007 growth inh -10%[18.4 µM].
`O=C(c1ccc(-c2cc(O)c3ncccc3c2)cc1)N1CCNCC1` gave SARS PLpro yeast -2%, Pf growth 48h 9.3µM* and Pf growth 96h 9.3µM*.
For S=C1SCN(Cc2cccnc2)CN1Cc1cccnc1 the results were SARS PLpro yeast -7%, NS1 function inh -74%, Pf growth 48h 1.9µM*, Pf growth 96h inconclusive and RE007 growth inh inconclusive.
`CN(C)/C=N/S(=O)(=O)c1ccc(Cl)c(Cl)c1` gave SARS PLpro yeast 1%, NS1 function inh -2%, Pf growth 48h 2%, Pf growth 96h -1% and RE007 growth inh -8%.
Screening CCOC(=O)c1cc(-c2ccc(F)cc2)n(CC(=O)NCc2cccnc2)c1C returned SARS PLpro yeast 0%, Pf growth 48h inconclusive, Pf growth 96h 2.6µM* and RE007 growth inh 1%.
C=CCc1ccccc1OCC(O)CNC1CCCC1 (stereo unspecified) was read as SARS PLpro yeast -2%, NS1 function inh 3%, Pf growth 48h inconclusive, Pf growth 96h inconclusive and RE007 growth inh -3%.
For Cc1noc(C)c1C(=O)NC1=NCCS1 the results were SARS PLpro yeast 2%, NS1 function inh 3%, Pf growth 48h -14%, Pf growth 96h -25% and RE007 growth inh 12%.
For CCS(=O)(=O)c1nc(S(=O)(=O)c2ccc(C)cc2)c(NCCCN2CCOCC2)s1 the results were SARS PLpro yeast -2%, NS1 function inh 1%, Pf growth 48h inconclusive, Pf growth 96h inconclusive and RE007 growth inh 5%.
For CCc1cc(C(=O)Nc2cc(S(=O)(=O)N(CC)CC)ccc2N2CCOCC2)sc1C the results were SARS PLpro yeast -4%, Pf growth 48h inconclusive, Pf growth 96h 9.3µM* and RE007 growth inh -2%.
For CC[C@]1(c2ccccc2OC)ON(c2ccccc2C(F)(F)F)C1=O the results were SARS PLpro yeast 0%, Pf growth 48h 0.52µM*, Pf growth 96h 0.41µM* and RE007 growth inh -6%.
`CC(C)n1ncc2c(C(=O)O)cc(C3CC3)nc21` gave SARS PLpro yeast 1%, NS1 function inh 3%, Pf growth 48h -2%, Pf growth 96h 19% and RE007 growth inh -5%.

Assay outcomes: PubChem, National Center for Advancing Translational Sciences (NCATS)
